# Assay results from PubChem BioAssay (NCI).
# Where “and” joins values, the source holds several entries; their conditions need not be identical. Equal values may be shown once. The panel holds about 83,000 compounds, 20% with a hit somewhere; the sample as a whole holds those more often.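 Method: cells in 96-well plates; compound added at one concentration; 48 h incubation; percent growth measured; values under 10 scored active.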 Calls of active or inactive are those of the source.
# How the values were obtained:
# Experiment in all cases: NCI-60 one-dose screen, 48 h (100 = growth as untreated, 0 = no growth, -100 = all killed)
# Settings in all cases: 10 µM unless noted
# [1] = test system: SR leukemia
# [2] = test system: RPMI-8226 leukemia
# [3] = test system: OVCAR-5 ovarian
# [4] = test system: OVCAR-4 ovarian
# [5] = test system: SK-OV-3 ovarian
# [6] = test system: IGROV1 ovarian
# [7] = test system: OVCAR-3 ovarian
# [8] = test system: HS 578T breast
# [9] = test system: NCI/ADR-RES ovarian
# [10] = test system: T-47D breast
# [11] = test system: BT-549 breast
# [12] = test system: MDA-MB-435 melanoma
# [13] = test system: SW-620 colon
# [14] = test system: MCF7 breast
# [15] = test system: HCT-116 colon
# [16] = test system: HCC-2998 colon
# [17] = test system: KM12 colon
# [18] = test system: OVCAR-8 ovarian
Compound,growth [1],growth [2],growth [3],growth [4],growth [5],growth [6],growth [7],growth [8],growth [9],growth [10],growth [11],growth [12],growth [13],growth [14],growth [15],growth [16],growth [17],growth [18]
O=C1Cc2ccccc2C(=O)N1,30.4% (inactive),48.9% (inactive),96.1% (inactive),63.4% (inactive),98.9% (inactive),76.8% (inactive),76.3% (inactive),103% (inactive),91.8% (inactive),71.1% (inactive),101% (inactive),99.4% (inactive),56.6% (inactive),56.8% (inactive),6.29% (active),103% (inactive),102% (inactive),–
CCC(C)NC(=O)c1ccccc1C (configuration not stated),111% (inactive),105% (inactive),79.6% (inactive),109% (inactive),97.5% (inactive),94.1% (inactive),110% (inactive),96.8% (inactive),92.7% (inactive),94.3% (inactive),99.4% (inactive),103% (inactive),92.4% (inactive),90.7% (inactive),–,96.7% (inactive),101% (inactive),–
CCOC(=O)C1=CC(=O)CC(C)(C)O1,82.1% (inactive) and 114% (inactive),92.8% (inactive) and 111% (inactive),110% (inactive) and 101% (inactive),128% (inactive) and 117% (inactive),–,103% (inactive) and 120% (inactive),118% (inactive) and 96.9% (inactive),117% (inactive),96.9% (inactive) and 110% (inactive),110% (inactive) and 107% (inactive),99.2% (inactive) and 117% (inactive),119% (inactive) and 111% (inactive),96.5% (inactive) and 105% (inactive),109% (inactive),–,102% (inactive) and 108% (inactive),107% (inactive) and 76.9% (inactive),–
O=C(Nc1ccccc1)OCC(CN1CCCCC1)OC(=O)Nc1ccccc1 (configuration not stated),82.9% (inactive),90.6% (inactive),105% (inactive) and 96.7% (inactive),76.4% (inactive) and 104% (inactive),–,–,91.2% (inactive) and 101% (inactive),91.6% (inactive),85.6% (inactive) and 96.1% (inactive),71.5% (inactive) and 97% (inactive),69.7% (inactive) and 102% (inactive),90.3% (inactive) and 97.4% (inactive),–,72.9% (inactive) and 96% (inactive),69.1% (inactive) and 93.6% (inactive),94% (inactive) and 98.4% (inactive),93% (inactive) and 101% (inactive),–
OC(CC(c1ccccc1)c1cccc2ccccc12)(c1ccccc1)c1ccccc1 (configuration not stated),94.9% (inactive) and 63.1% (inactive),88.4% (inactive) and 67.4% (inactive),92.1% (inactive) and 89.9% (inactive),81.3% (inactive) and 75.7% (inactive),85.4% (inactive) and 93.1% (inactive),88.6% (inactive) and 84.8% (inactive),94.1% (inactive) and 90.6% (inactive),84.4% (inactive) and 86.6% (inactive),76.2% (inactive) and 70.3% (inactive),64% (inactive) and 81.8% (inactive),88.4% (inactive),96.9% (inactive) and 88.9% (inactive),77% (inactive) and 80.9% (inactive),79.1% (inactive) and 79.3% (inactive),58.9% (inactive) and 46.3% (inactive),98.9% (inactive) and 88.1% (inactive),89.2% (inactive) and 90.9% (inactive),–
COc1ccc(-n2[nH]c3c(cnc4ccccc43)c2=O)cc1,–,75.7% (inactive) and 106% (inactive),107% (inactive) and 108% (inactive),111% (inactive) and 97.6% (inactive),105% (inactive) and 99.4% (inactive),87.6% (inactive) and 115% (inactive),100% (inactive) and 116% (inactive),117% (inactive) and 97.5% (inactive),78.5% (inactive) and 101% (inactive),88.3% (inactive),90% (inactive) and 95.4% (inactive),94.7% (inactive) and 97.3% (inactive),106% (inactive) and 103% (inactive),98.8% (inactive) and 93.1% (inactive),90.5% (inactive) and 95.1% (inactive),69.2% (inactive) and 107% (inactive),99.1% (inactive) and 97.7% (inactive),101% (inactive) and 99.7% (inactive)
CC(=O)Oc1ccc(C2(c3ccc(OC(C)=O)cc3)C(=O)Nc3ccccc32)cc1,–,108% (inactive) and 75.1% (inactive),103% (inactive) and 89.5% (inactive),6.67% (active) and -15.3% (active),115% (inactive) and 114% (inactive),65% (inactive) and 46.1% (inactive),-1.41% (active) and -3.11% (active),-18.5% (active) and -15.5% (active),16.6% (inactive) and -4.21% (active),-26.3% (active) and -22.5% (active),-33.3% (active) and -8.43% (active),110% (inactive) and 126% (inactive),–,9.09% (active) and 15.1% (inactive),84.9% (inactive) and 84.5% (inactive),-3.15% (active) and 44.8% (inactive),71.3% (inactive) and 61.9% (inactive),27.1% (inactive) and 25.5% (inactive)
